The values that follow come from PubChem BioAssay (NCATS).

Inconclusive results are not listed. Where a call stands in place of a potency, no number is given. Activity calls are given as the source filed them. Calls come from the whole dose curve; as a rule, active = well fitted inhibition curve with a large enough effect; inconclusive = small, poorly fitted or top-dose-only effect; inactive = flat fitted curve, though single readings scatter. Non-standard residues stand in square brackets, D forms with d. Residues, ends and D or L forms follow the SMILES beside them. *: point of attachment. Sta = CC(C)C[C@H](N)[C@@H](O)CC(=O)O; Isovaleryl = CC(C)CC(=O)*
Potency is the fitted concentration of half-maximal effect.

In the test the target is Voltage-gated inwardly rectifying potassium channel KCNH2 (Homo sapiens) (UniProt Q12809). In words: qHTS Assay for Small Molecule Inhibitors of the Human hERG Channel Activity (AID 588834).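 Note: lower thallium flux fluorescence means stronger hERG block; nearly all actives have a fitted effect of over 50% in size.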 Conditions: U2OS BacMam hERG, FluxOR thallium flux fluorescence; series mostly up to 46.1 µM. The essentials: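 U2OS cells BacMam-transduced with hERG, 2000 cells/well, compound ~10 min at 37 °C before stimulation buffer. FluxOR thallium flux fluorescence read kinetically on FDSS; decrease indicates block; AC50 from Hill fits.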
Sequence of Voltage-gated inwardly rectifying potassium channel KCNH2 (Homo sapiens) (Q12809 whole entry, looked up): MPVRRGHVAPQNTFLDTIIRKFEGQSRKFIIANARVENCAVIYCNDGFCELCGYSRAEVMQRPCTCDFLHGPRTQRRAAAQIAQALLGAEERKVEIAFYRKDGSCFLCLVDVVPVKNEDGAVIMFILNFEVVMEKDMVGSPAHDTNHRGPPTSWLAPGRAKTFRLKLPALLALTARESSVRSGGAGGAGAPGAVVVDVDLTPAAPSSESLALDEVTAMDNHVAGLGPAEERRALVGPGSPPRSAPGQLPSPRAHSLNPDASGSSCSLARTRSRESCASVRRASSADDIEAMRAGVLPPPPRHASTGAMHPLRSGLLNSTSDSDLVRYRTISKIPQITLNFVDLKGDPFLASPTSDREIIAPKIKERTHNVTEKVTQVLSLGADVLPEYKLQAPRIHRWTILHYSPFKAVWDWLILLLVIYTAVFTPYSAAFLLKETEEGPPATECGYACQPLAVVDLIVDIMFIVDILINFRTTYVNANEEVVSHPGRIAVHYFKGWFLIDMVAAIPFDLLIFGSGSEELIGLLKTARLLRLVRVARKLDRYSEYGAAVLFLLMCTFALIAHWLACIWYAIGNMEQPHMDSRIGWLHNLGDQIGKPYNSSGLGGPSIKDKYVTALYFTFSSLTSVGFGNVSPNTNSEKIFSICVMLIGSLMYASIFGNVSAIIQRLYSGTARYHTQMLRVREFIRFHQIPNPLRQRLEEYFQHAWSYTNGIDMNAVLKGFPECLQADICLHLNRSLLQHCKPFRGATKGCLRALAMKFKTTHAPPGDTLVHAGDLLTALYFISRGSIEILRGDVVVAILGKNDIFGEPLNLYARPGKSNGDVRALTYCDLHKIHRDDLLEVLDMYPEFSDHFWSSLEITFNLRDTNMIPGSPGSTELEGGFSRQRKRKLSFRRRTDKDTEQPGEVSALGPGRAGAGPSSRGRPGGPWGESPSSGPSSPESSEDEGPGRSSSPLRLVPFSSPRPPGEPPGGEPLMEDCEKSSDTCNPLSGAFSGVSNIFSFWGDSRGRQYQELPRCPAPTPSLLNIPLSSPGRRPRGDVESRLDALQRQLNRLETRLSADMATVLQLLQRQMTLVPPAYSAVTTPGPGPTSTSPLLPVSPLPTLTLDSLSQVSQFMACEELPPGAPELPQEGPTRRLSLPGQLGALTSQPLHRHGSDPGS
For the compound `CC1(C)C(=O)N(CCN2CCC(C(=O)c3ccc(F)cc3)CC2)c2ccccc21`, the Potency was 891 nM (active).

In the case of `O=C(NCCO[N+](=O)[O-])c1cccnc1`, the Potency entry was “inactive”.

With `Cc1cc(C2CCCCC2)n(O)c(=O)c1`, the Potency result was “inactive”.

Consider `C[Se]CCC(N)C(=O)O` (configuration not stated), for which the Potency entry was “inactive”.

Regarding `Cc1ccc(S(=O)(=O)NC(=O)NN2CC3CCCC3C2)cc1` (configuration not stated), the Potency entry is “inactive”.

For the compound `O=c1cc(N2CCOCC2)oc2c(-c3ccccc3)cccc12`, the Potency result was “inactive”.

On to `CC(C)C[C@H](NC(=O)[C@H](Cc1ccccc1)NC(=O)c1cnccn1)B(O)O`, for which the Potency entry was “inactive”.

Consider `CC(C)CC(=O)N[C@H](C(=O)N[C@H](C(=O)N[C@@H](CC(C)C)[C@@H](O)CC(=O)N[C@@H](C)C(=O)N[C@@H](CC(C)C)[C@@H](O)CC(=O)O)C(C)C)C(C)C` (Isovaleryl-VV[Sta]A[Sta]-OH), for which the Potency entry was “inactive”.

`CN(c1nccc(=O)[nH]1)C1CCN(c2nc3ccccc3n2Cc2ccc(F)cc2)CC1`: the Potency was 1780 nM (active).

For `O=C1c2ccccc2-c2n[nH]c3cccc1c23`, the Potency result was “inactive”.

For the compound `Cc1c(OCC(F)(F)F)ccnc1CS(=O)c1nc2ccccc2[nH]1` (configuration not stated), the Potency result was “inactive”.

`COc1ccc(C2(C#N)CCC(C(=O)O)CC2)cc1OC1CCCC1` (configuration not stated): the Potency entry was “inactive”.

`CC(C)c1ccc2c(c1)c(SC(C)(C)C)c(CC(C)(C)C(=O)O)n2Cc1ccc(Cl)cc1`: the Potency entry was “inactive”.

Consider `CC[C@]1(O)C[C@H]2CN(CCc3c([nH]c4ccccc34)[C@@](C(=O)OC)(c3cc4c(cc3OC)N(C=O)[C@H]3[C@@](O)(C(=O)OC)[C@H](OC(C)=O)[C@]5(CC)C=CCN6CC[C@]43[C@@H]65)C2)C1`, for which the Potency result was “inactive”.

As for `C=C(c1ccc(C(=O)O)cc1)c1cc2c(cc1C)C(C)(C)CCC2(C)C`, the Potency entry was “inactive”.

For the compound `CCOC(=O)C1=C[C@@H](OC(CC)CC)[C@H](NC(C)=O)[C@@H](N)C1`, the Potency entry is “inactive”.

For `COc1c(O)cc2c(c1O)[C@@H]1O[C@H](CO)[C@@H](O)[C@H](O)[C@H]1OC2=O`, the Potency result was “inactive”.

On to `O=C(NC(Cc1cc(=O)[nH]c2ccccc12)C(=O)O)c1ccc(Cl)cc1` (configuration not stated), for which the Potency result was “inactive”.

With `COC1=C(OC)C(=O)C(CCCCCCCCCCO)=C(C)C1=O`, the Potency entry was “inactive”.

Turning to `O=C(O)c1cn(-c2ccc(F)cc2)c2cc(N3CCNCC3)c(F)cc2c1=O`, the Potency entry is “inactive”.

For `O=c1c(O)c(-c2cc(O)c(O)c(O)c2)oc2cc(O)cc(O)c12`, the Potency entry is “inactive”.

For `CC1Cc2ccccc2N1NC(=O)c1ccc(Cl)c(S(N)(=O)=O)c1` (configuration not stated), the Potency result is “inactive”.

As to `NC(=NCc1ccccc1)NC(=O)c1nc(Cl)c(N)nc1N`, the Potency was 5620 nM (active).

For the compound `Cc1cccc(CN2CCN(C(c3ccccc3)c3ccc(Cl)cc3)CC2)c1` (configuration not stated), the Potency was 1260 nM (active).

On to `Nc1nc(OCc2ccccc2)c2[nH]cnc2n1`, for which the Potency entry is “inactive”.

Take `S=c1nc[nH]c2nc[nH]c12`: the Potency entry is “inactive”.

On to `Clc1ccc(C(Cn2ccnc2)OCc2ccsc2Cl)c(Cl)c1` (configuration not stated), for which the Potency was 10000 nM (active).

With `Cc1cccc(C#Cc2ccccc2)n1`, the Potency entry was “inactive”.

For `CC(=O)O[C@H]1C(=O)[C@@]2(C)C([C@H](OC(=O)c3ccccc3)[C@]3(O)C[C@H](OC(=O)[C@H](O)[C@@H](NC(=O)c4ccccc4)c4ccccc4)C(C)=C1C3(C)C)[C@]1(OC(C)=O)CO[C@@H]1C[C@@H]2O` (some centres not stated), the Potency result was “inactive”.

Take `CN(C)C(=O)COC(=O)Cc1ccc(OC(=O)c2ccc(N=C(N)N)cc2)cc1`: the Potency entry was “inactive”.

Take `Cc1cc2cc3c(C)cc(=O)oc3c(C)c2o1`: the Potency result was “inactive”.

As for `COC(=O)C1=C(C)NC(C)=C(C(=O)OCCCN2CCC(c3ccccc3)(c3ccccc3)CC2)C1c1cccc([N+](=O)[O-])c1` (configuration not stated), the Potency is 2000 nM (active).
